Pf Dd2 inh = qHTS Primary assay for Inhibitors of Plasmodium falciparum Dd2 growth in vitro; P. falciparum Dd2 growth, SYBR Green, 72 h; 4.3% of 120,000 active; Potency, µM (titrated, usually from 28.9 µM), for inactives: at the top dose activity, negative = inhibition, usual class: inhibitors; active = well fitted inhibition curve with a large enough effect;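 also: plate controls were DMSO vehicle for no effect and reference drug for full effect; nearly all actives have a fitted effect of over 65% in size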
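Readout: SYBR Green fluorescence, 485 nm excitation, 535 nm emission, after ~16 h lysis at 37C. Before that, Dd2-infected red cells (2.5% hematocrit) grew 72 h with compound, 29 uM top final concentration.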
The depositor's hits bear a star; i = inactive; [ ] = another dose, or the depositor's remark. Only a selection was taken, and hits are over-represented in it overall. Potency is read from the fitted curve at half-maximal effect.

SMILES | Pf Dd2 inh
COc1ccc(-n2cc(CN3CCN(C)C(C)C3)c(-c3cccc(F)c3)n2)cc1 (configuration not stated) | -14%
COc1c(Cl)cc(C(=O)Nc2cc(-c3nc4ccccc4[nH]3)ccc2C)cc1Cl | -28%
CCOC(=O)C1CCN(c2nc3c(S(=O)(=O)c4ccccc4)nnn3c3ccc(Cl)cc23)CC1 | 8.9µM*
COc1ccc2nc(N(Cc3cccnc3)C(C)=O)sc2c1 | i
CCc1ccc(CSc2nc(-c3ccccc3F)nc3c2Cc2c(CO)cnc(C)c2O3)cc1 | 10µM*
O=C(CC1CCOC2(CCN(S(=O)(=O)c3ccccc3)CC2)C1)N1CCCC1 (configuration not stated) | -4%
Cc1ncc2n1C(=O)N(C1CCN(C(=O)c3ccccc3)CC1)C2 | 10%[44.1 µM]
CCNC(=O)NC[C@H]1O[C@H](Cc2cc(-c3ccccc3)on2)CC[C@@H]1O | 1%[44.1 µM]
COC[C@@H]1CN(C(=O)c2ccc(C#N)cc2)C[C@H]1C(N)=O | 9%
CCOc1cc(CNC(=O)C2CCN(c3nc4ccccc4[nH]3)CC2)cc(OCC)c1OCC | 29%
COc1cc(CN2CCC(CO)(CN3CCCC3)CC2)ccc1F | 7.9µM*
Cc1ccc2nc(-c3cc(NC(=O)/C=C/c4ccccc4)ccc3Cl)oc2c1 | 11µM*
Cc1nc(N2CCC(NC(=O)CNC(=O)c3ccccc3)CC2)cc(C(F)(F)F)n1 | -19%
O=c1cc(CNCc2nc(-c3ncccn3)no2)[nH]c2ccc(F)cc12 | -26%
Cc1ccc(CN2C(=O)[C@@H]3C[C@@H](O)CN3C3(CN(CC4CC4)C3)C2=O)o1 | -5%[44.1 µM]
Cc1cccc(N(C)C(=O)C(Cc2ccccc2)NS(=O)(=O)c2cccc3nsnc23)c1 (configuration not stated) | 7%
O=C(Nc1ccc(Cl)cc1)c1nc2c(o1)CCN(Cc1cc(F)ccc1F)CC2 | i
O=C(c1ccc(-c2ncc3cnc(C4=CCOCC4)cn23)cc1)N1CCc2ccccc2C1 | i
CCn1cc(C(=O)NCc2ccccc2Cl)c(=O)c2cc(S(=O)(=O)N3CCc4ccccc4C3)ccc21 | 10µM*
Cc1cc(OCCN2CCOCC2)c(C)c2c1CC[C@@H]([C@H](C)C(=O)NCc1cccnc1)C2 | i
CCOC(=O)c1[nH]c(C)c(CCC(=O)Nc2cc(C)ccc2OC)c1C | -22%
O=C(NCCN1CCOCC1)C1CN(S(=O)(=O)c2ccccc2)CC12CCCCC2 (configuration not stated) | 4µM*
Cc1ccc2nc(Cl)c3cc(C(=O)N4CCCCC4C)sc3c2c1 (configuration not stated) | -17%
CC(C)c1cc(CN(C)C(=O)CN2C(=O)OC[C@@H]2c2ccccc2)no1 | -15%
COc1ccc(-c2nnc(C[C@@H]3C[C@@H](C(C)C)[C@H](CN4CCN(CCO)CC4)C=C3C)o2)cc1 | -33%
SMILES | Pf Dd2 inh
CCOCCCn1c(=N)c(C(=O)NC2CCCC2)cc2c(=O)n3cccc(C)c3nc21 | 2.2µM*
C=CCN1CCN(C(=O)CCC[C@@H]2[C@H]3CCCN4CCC[C@@H](CN2C(=O)c2ccccc2)[C@@H]34)CC1 | 10µM*
Clc1ccc(Nc2c(-c3ccccc3Cl)nc3ccc(Cl)cn23)cc1 | i
c1cc2nc(C3CCN(C4CCCCC4)C3)[nH]c2cn1 (configuration not stated) | 31%[44.1 µM]
O=C1CCN(Cc2ccncc2)CCCC(c2nc(-c3cccnc3)no2)CCN1 (configuration not stated) | -15%
O=C1[C@@H]2C[C@@H](CN2CC2CC2)Oc2ccccc2N1Cc1ccc(OC(F)(F)F)cc1 | 4µM*
O=C1CO[C@H]2CN(Cc3c[nH]c4ccccc34)C[C@H]2N1 | -21%[44.1 µM]
CCN(CC)CCCNC(=O)c1ccc2nc(N3CCCCC3)sc2c1 | -9%
COc1ccc(C2C=C(c3ccccc3)Nc3nc(NC(=O)c4ccc(C)cc4)nn32)cc1 (configuration not stated) | 13µM*
O=C(c1ccc(F)c(F)c1)N1CCCC(n2cc(-c3nc(C4CC4)no3)nn2)C1 (configuration not stated) | -18%
COc1cccc(C(=O)N2CCC(C(NC(=O)c3ccc(F)cc3)C(=O)NCC(C)C)CC2)c1 (configuration not stated) | i
Cc1ccc(CNC(=O)CN(c2ccc(C)cc2)S(=O)(=O)c2c(C)nn(C)c2C)cc1 | 29%
CNC(=O)[C@@H]1C[C@H](n2cc(CNC(=O)c3ccccc3OC)nn2)CN1 | 15%
O=C(c1ccc(OC2CCN(C(=O)C3CCCC3)CC2)nc1)N1CCOCC1 | 1%
Cn1nc(-c2ccc(C(=O)Nc3cccc(C(F)(F)F)c3)cc2)c2ccccc2c1=O | 3%
CNC(=O)c1cc(-c2cccnc2)cc2c1OCCN2Cc1cccnc1 | i
COCc1nc2ccccc2n1CCOc1cccc(C)c1 | 22%
CC1CN(C(=O)N2CCC(C(=O)NCc3cccs3)CC2)c2cc(Cl)ccc2O1 (configuration not stated) | -18%
COc1ccccc1C(=O)Nc1sc(Nc2ccccc2)nc1C(N)=O | 40%
O=C(Cc1cccn1-c1ccc(Cl)cc1)NC1CCCC1 | -22%
O=C(c1nc(-c2cc(Cl)cc(Cl)c2)c2ccccn12)N1CCN(c2ncccn2)CC1 | i
O=C(NCc1cccc(F)c1)c1c(OCC2CC2)cc(=O)n2c1CCCCC2 | 3%
O=C(Nc1ccc(F)c(Cl)c1)N1CCC2(CC1)SCC(=O)N2Cc1ccco1 | -22%
O=C(c1ccc(C(F)(F)F)cc1)N1CCCC2(CC(c3cccnc3)=NO2)C1 (configuration not stated) | 5%
CCc1c(C)sc2c1CCN(Cc1ccccc1F)C2c1ccccc1 (configuration not stated) | 3.2µM*
SMILES | Pf Dd2 inh
COc1ccc(C2C(C(N)=O)=C(C)Nc3nc(-c4ccccc4Cl)nn32)cc1 (configuration not stated) | -22%
COc1ccc(CN(C(=O)Nc2cccc(OC)c2)C2CCN(C(C)=O)CC2)cc1 | -5%
CCNC(=O)N[C@@H]1C=C[C@@H](c2c(C)nn(-c3ccc(C(F)(F)F)cc3)c2C)C1 | 4.5µM*
COc1cccc(CN2CCCn3nc(C)c(-c4cnccc4C)c32)c1 | -9%[44.1 µM]
COC[C@@H]1CN(c2cnccn2)C[C@H]1C(=O)NCc1ccccc1OC | -44%
O=C(O)C1CCc2nnc(C3CCN(C(=O)c4cccc(Cl)c4)C3)n21 (configuration not stated) | 18%
Cc1ccccc1NC(=O)N1CCC(N2CCCC(C(=O)N3CCCC3)C2)CC1 (configuration not stated) | -9%
COc1cc(=O)n2c(c1C(=O)Nc1cccc(F)c1)CCCC2 | 9%
CC(C)CN1C(=O)c2cccn2CC1C(=O)NCCCN1CCOCC1 (configuration not stated) | 17%
Cc1ccc(-n2cc(CN3CCC(CCO)CC3)c(-c3cccc(C)c3)n2)cc1 | 10µM*
O=C(Nc1ccccc1)N1CCc2nc(-c3ccc(Cl)cc3)nc(-c3ccccc3)c2C1 | i
O=C(Cc1ccsc1)N1CCc2n[nH]c(=O)n2CC1 | 60%
CC(C)n1c(C2CCCN(C(=O)C3CC3)C2)nn(C)c1=O (configuration not stated) | 10%
O=C(NCCC1CCCCC1)c1ccc2nccn2c1 | i
Cc1cc2cc(-c3c(C)noc3C)nc(N3CCN(C)C(=O)C3)c2o1 | i
N#Cc1ccc(S(=O)(=O)N2CCC[C@H]2C(=O)N2CCCCCCNC(=O)CC2)cc1 | 8%
O=C(NC1CCCN(c2cc(-c3ccc(F)cc3)[nH]n2)C1)c1cc(F)ccc1F (configuration not stated) | -3%
COCCNC(=O)C1COC2(CCN(C(=O)c3cccs3)CC2)N1C(=O)c1ccccc1 (configuration not stated) | 21%

High-throughput results from PubChem.
